Experimental data from the supplement of paper PMC10849652.
About 8,800 targets were measured; listed, in parts, are those with a hit and a random draw of the rest. About 0.5% of all pairs of compound and target were hits. Unmarked numbers belong to inactive results.

Columns and labels:
Test in all cases: log2 fold change, soluble protein after heating vs DMSO (PISA); higher = thermal stabilisation; K562 lysate, 10 uM; active = over 0.2 and 3.5 SD of the protein, either way, in both replicates (recomputed)
[1] = compound: CS(=O)(=O)CCNCc1ccc(-c2ccc3ncnc(Nc4ccc(OCc5cccc(F)c5)c(Cl)c4)c3c2)o1 [lapatinib]
Method in brief: (§1)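 Log-two fold change in thermal stability relative to solvent controls is reported from duplicates. For each sample, crude K562 extract from dounce-homogenised pellets in PBS pH 7.4 with 1 mM MgCl2, at 1 mg/mL protein, was treated with 10 μM compound for 30 min. Aliquots heated for 3 min across 48°C-58°C were pooled, brought to 0.5% NP-40 at 4°C and cleared at 21,000xg for 90 min. The supernatant was quantified by TMTpro 16plex LC-MS/MS with channel sums equalised.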

[2] = compound: CS(=O)(=O)N1CCN(Cc2cc3nc(-c4cccc5[nH]ncc45)nc(N4CCOCC4)c3s2)CC1 [pictilisib]
Method in brief: as §1

[3] = compound: C[C@@H](Oc1cc(-c2cnn(C3CCNCC3)c2)cnc1N)c1c(Cl)ccc(F)c1Cl [crizotinib]
Method in brief: as §1

[4] = compound: C[C@H](C1=CC=C(C=C1)C(=O)NC2=C3C=CNC3=NC=C2)N
Method in brief: as §1

[5] = compound: C[C@H](Nc1ncnc2nc[nH]c12)c1cc2cccc(Cl)c2c(=O)n1-c1ccccc1 [duvelisib]
Method in brief: as §1

[6] = compound: Cc1cc(Nc2cc(CN3CCOCC3)c3nc(C)c(Cc4ccc(Cl)cc4F)n3n2)n[nH]1 [gandotinib]
Method in brief: as §1

[7] = compound: Cc1cc(Nc2cc(N3CCN(C)CC3)nc(Sc3ccc(NC(=O)C4CC4)cc3)n2)n[nH]1 [tozasertib]
Method in brief: as §1

[8] = compound: Cc1ccc(-n2nc(C(C)(C)C)cc2NC(=O)Nc2ccc(OCCN3CCOCC3)c3ccccc23)cc1 [doramapimod]
Method in brief: as §1

[9] = compound: Cc1ccc(NC(=O)c2ccc(CN3CC[C@H](N(C)C)C3)c(C(F)(F)F)c2)cc1Nc1nccc(-c2cncnc2)n1 [bafetinib]
Method in brief: as §1

[10] = compound: Cc1cccc(CC(=O)N2CCc3c2ccc(-c2cn(C)c4ncnc(N)c24)c3F)n1
Method in brief: as §1

Chain of UniProt Q9Y5K5 (Q9Y5K5 whole entry, looked up): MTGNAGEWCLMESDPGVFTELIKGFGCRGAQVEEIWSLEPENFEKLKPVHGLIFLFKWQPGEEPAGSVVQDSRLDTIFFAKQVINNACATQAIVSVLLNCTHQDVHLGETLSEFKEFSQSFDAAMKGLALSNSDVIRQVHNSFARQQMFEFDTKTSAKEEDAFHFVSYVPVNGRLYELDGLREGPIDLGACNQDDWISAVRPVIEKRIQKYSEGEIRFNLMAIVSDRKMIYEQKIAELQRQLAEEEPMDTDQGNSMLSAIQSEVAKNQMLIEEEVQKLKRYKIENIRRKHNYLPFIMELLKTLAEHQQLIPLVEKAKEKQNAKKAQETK
Chain of UniProt P36406 (P36406 whole entry, looked up): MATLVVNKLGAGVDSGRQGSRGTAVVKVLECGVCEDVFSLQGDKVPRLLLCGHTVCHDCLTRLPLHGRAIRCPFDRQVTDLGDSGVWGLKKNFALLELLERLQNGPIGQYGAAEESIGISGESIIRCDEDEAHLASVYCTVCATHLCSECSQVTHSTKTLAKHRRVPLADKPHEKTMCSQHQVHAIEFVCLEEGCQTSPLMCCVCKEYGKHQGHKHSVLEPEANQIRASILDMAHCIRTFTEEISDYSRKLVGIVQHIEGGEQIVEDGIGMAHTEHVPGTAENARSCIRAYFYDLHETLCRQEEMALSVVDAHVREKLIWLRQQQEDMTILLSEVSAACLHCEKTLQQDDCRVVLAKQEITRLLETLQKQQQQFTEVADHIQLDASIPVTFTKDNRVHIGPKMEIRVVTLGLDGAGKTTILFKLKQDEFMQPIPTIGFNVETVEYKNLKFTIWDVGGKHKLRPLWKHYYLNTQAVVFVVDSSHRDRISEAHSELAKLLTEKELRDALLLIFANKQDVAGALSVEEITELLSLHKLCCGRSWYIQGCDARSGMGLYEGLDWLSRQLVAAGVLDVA
Chain of UniProt O95071 (O95071 whole entry, looked up): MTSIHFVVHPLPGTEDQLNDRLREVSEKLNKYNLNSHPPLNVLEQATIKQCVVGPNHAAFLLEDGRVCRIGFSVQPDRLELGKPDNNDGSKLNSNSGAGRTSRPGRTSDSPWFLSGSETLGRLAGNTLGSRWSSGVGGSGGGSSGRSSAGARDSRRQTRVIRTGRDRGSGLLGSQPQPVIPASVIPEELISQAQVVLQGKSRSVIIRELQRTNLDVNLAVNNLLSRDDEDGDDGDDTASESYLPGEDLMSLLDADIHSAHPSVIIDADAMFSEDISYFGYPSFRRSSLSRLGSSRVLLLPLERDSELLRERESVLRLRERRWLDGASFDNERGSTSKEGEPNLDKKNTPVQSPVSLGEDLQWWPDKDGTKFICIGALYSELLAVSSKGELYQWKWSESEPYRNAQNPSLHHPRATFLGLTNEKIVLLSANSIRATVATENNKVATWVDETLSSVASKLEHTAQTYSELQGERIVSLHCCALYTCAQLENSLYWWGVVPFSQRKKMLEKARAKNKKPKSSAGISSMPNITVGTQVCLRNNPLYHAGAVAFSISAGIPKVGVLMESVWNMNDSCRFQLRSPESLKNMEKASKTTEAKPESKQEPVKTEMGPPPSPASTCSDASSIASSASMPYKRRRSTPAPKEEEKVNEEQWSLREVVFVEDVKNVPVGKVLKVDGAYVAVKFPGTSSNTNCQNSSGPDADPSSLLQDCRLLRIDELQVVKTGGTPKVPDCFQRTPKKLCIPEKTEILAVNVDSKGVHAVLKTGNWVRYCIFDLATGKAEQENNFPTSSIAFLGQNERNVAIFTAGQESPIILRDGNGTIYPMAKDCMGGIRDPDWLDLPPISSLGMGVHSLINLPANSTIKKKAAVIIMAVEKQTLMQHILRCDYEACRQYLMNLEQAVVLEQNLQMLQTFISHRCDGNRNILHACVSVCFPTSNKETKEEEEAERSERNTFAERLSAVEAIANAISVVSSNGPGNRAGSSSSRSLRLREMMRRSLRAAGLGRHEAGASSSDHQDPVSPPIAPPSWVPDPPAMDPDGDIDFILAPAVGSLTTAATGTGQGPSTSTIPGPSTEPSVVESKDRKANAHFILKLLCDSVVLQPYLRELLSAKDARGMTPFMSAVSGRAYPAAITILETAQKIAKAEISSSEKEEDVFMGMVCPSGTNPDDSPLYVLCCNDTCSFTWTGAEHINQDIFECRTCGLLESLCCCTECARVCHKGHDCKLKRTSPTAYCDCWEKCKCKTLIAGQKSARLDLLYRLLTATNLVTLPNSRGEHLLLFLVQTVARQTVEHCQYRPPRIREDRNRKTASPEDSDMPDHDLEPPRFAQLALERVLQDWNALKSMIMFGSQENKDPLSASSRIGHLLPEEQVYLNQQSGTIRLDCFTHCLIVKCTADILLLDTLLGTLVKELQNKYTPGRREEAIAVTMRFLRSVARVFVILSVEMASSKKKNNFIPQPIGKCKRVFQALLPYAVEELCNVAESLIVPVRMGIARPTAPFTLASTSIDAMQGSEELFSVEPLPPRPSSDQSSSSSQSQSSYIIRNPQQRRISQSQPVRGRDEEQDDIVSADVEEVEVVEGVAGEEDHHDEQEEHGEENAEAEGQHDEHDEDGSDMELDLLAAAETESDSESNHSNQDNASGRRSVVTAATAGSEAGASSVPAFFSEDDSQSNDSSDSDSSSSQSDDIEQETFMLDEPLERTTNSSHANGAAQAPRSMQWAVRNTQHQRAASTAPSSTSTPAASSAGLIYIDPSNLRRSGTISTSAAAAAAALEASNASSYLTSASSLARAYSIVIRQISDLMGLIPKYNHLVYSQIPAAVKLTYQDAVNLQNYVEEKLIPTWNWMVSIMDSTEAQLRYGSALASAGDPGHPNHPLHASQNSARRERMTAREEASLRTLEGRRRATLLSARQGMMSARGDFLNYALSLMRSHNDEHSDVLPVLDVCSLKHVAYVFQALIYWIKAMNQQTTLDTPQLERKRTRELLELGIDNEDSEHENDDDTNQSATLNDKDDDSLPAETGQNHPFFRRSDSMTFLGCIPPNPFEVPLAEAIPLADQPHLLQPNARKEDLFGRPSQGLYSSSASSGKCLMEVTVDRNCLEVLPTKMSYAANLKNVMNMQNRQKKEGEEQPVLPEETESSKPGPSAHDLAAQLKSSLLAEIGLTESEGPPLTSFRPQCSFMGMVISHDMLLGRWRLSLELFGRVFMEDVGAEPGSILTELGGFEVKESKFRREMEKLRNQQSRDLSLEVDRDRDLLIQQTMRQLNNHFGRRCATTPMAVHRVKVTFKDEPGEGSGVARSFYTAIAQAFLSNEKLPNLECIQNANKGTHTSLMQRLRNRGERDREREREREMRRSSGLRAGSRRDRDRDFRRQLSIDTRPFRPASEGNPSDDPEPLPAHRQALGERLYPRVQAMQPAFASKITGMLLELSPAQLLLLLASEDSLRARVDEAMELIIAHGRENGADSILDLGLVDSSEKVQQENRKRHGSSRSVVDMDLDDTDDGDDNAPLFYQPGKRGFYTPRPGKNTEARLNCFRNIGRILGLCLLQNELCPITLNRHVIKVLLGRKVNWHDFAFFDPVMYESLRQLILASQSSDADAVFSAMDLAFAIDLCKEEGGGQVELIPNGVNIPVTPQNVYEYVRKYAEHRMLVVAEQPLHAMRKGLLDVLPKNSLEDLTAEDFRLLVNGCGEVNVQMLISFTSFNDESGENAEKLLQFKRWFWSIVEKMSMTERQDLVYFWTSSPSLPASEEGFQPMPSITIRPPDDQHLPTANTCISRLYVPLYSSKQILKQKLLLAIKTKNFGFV
Chain of UniProt P68363 (P68363 whole entry, looked up): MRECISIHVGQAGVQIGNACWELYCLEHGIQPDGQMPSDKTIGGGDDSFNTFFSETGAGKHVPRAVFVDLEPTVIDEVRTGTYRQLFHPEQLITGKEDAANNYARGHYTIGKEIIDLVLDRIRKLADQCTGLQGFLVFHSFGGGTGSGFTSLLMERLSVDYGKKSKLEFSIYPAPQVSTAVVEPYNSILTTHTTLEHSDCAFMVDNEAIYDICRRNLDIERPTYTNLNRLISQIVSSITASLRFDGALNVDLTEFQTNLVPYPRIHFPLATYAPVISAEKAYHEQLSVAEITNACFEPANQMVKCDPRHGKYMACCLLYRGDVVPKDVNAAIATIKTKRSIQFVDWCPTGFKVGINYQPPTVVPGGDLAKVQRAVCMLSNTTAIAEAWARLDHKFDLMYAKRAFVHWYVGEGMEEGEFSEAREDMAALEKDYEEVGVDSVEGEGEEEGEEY
Chain of UniProt P62256 (P62256 whole entry, looked up): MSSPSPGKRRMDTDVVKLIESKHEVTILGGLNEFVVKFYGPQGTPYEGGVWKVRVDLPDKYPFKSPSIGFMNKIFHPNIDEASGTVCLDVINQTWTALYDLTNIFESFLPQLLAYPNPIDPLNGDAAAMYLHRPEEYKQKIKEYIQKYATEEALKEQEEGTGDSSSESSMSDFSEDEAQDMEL
Chain of UniProt O95801 (O95801 whole entry, looked up): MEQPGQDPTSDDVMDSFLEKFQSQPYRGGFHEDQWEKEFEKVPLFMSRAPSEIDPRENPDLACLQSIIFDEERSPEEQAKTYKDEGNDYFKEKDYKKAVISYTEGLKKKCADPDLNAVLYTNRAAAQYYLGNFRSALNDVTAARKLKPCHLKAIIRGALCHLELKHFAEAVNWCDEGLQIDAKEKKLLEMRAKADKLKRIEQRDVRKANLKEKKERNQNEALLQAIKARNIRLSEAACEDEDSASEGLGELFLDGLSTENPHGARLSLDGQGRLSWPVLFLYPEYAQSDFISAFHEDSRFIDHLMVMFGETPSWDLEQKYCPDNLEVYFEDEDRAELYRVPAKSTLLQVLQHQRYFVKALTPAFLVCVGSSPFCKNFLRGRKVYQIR
Chain of UniProt P09493 (P09493 whole entry, looked up): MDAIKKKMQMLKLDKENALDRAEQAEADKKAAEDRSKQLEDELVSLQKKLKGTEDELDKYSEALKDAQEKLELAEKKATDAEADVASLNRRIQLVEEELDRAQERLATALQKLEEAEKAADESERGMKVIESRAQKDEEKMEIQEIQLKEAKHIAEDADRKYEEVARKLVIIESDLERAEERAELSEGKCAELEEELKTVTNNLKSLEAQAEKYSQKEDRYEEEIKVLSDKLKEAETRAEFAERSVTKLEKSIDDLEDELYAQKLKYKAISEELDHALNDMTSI

| Target | log2 fold change [1] | log2 fold change [2] | log2 fold change [3] | log2 fold change [4] | log2 fold change [5] | log2 fold change [6] | log2 fold change [7] | log2 fold change [8] | log2 fold change [9] | log2 fold change [10] |
| --- | --- | --- | --- | --- | --- | --- | --- | --- | --- | --- |
| UBE3C (UniProt Q15386) | -0.004 | -0.029 | -0.055 | -0.039 | 0.007 | -0.075 | 0 | 0.038 | -0.036 | 0.021 |
| TNIK (UniProt C9J338) | -0.042 | -0.023 | -0.075 | -0.443 (active) | 0.115 | 0.344 | 0.012 | 0.005 | -0.258 | 0.344 |
| UCHL5 isoform 3 (UniProt Q9Y5K5) | 0.042 | -0.029 | 0.022 | 0.121 | -0.01 | -0.044 | -0.007 | -0.015 | -0.019 | -0.02 |
| TRIM23 (UniProt P36406) | -0.063 | -0.12 | -0.003 | -0.235 | 0.134 | 0.372 (active) | 0.026 | 0.01 | -0.088 | 0.297 |
| TLK2 isoform 2 (UniProt Q86UE8) | -0.041 | 0.112 | -0.029 | -0.115 | -0.042 | 0.351 (active) | 0.126 | 0.006 | 0.004 | 0.049 |
| TRAPPC6A isoform 2 (UniProt O75865) | 0.02 | 0.015 | 0.001 | -0.146 | -0.006 | 0.14 | -0.039 | -0.01 | 0.017 | 0.05 |
| TMPO (UniProt P42166) | 0.018 | -0.012 | 0.016 | -0.179 | 0.023 | -0.048 | 0.016 | -0.017 | -0.021 | 0.034 |
| TIMM44 (UniProt O43615) | 0.04 | 0.022 | 0.055 | 0.009 | -0.003 | 0.136 | 0.019 | 0.058 | -0.067 | 0.065 |
| TUBB3 (UniProt Q13509) | 0.015 | 0.032 | -0.027 | 0.018 | 0.026 | 0.02 | 0.001 | -0.005 | 0.021 | 0.001 |
| TRIM25 (UniProt Q14258) | 0.009 | -0.031 | 0.1 | 0.031 | -0.021 | 0 | 0.03 | -0.036 | -0.012 | -0.038 |
| TTC4 (UniProt O95801) | 0.006 | 0.025 | -0.073 | -0.059 | -0.001 | 0.035 | 0.009 | 0.014 | -0.001 | 0.026 |
| TUBA1B (UniProt P68363) | 0.004 | 0.001 | -0.039 | -0.015 | -0.011 | 0.022 | -0.011 | 0.023 | -0.025 | 0.002 |
| TPD52L2 isoform 7 (UniProt O43399) | 0.039 | 0.003 | 0.095 | -0.124 | -0.022 | 0.222 (active) | 0.043 | 0.03 | 0.139 | 0.057 |
| TPM1 isoform 4 (UniProt P09493) | 0.032 | -0.051 | 0.001 | 0.061 | -0.029 | -0.142 | 0.013 | 0.012 | 0.011 | -0.142 |
| TSPAN13 (UniProt O95857) | 0.017 | 0.015 | 0.011 | -0.387 (active) | -0.241 | 0.32 | -0.207 | 0.119 | 0.038 | 0.055 |
| TBCE (UniProt Q15813) | -0.019 | -0.039 | -0.042 | -0.002 | 0.025 | -0.034 | -0.004 | 0.001 | 0.033 | 0.039 |
| TCF3 (UniProt P15923) | 0.014 | 0.014 | 0.066 | -0.042 | 0.22 (active) | 0.053 | -0.013 | -0.031 | -0.036 | -0.032 |
| UBE2D1 (UniProt P51668) | 0.052 | 0.043 | 0.01 | -0.012 | 0.031 | -0.047 | 0.081 | 0.038 | -0.058 | -0.033 |
| UBA1 (UniProt P22314) | -0.005 | -0.003 | -0.037 | -0.012 | 0.011 | -0.017 | -0.005 | 0.009 | -0.017 | 0.023 |
| THEMIS2 (UniProt Q5TEJ8) | -0.052 | 0.029 | -0.025 | 0.004 | -0.026 | -0.001 | 0.006 | -0.042 | -0.059 | 0.065 |
| UBR5 (UniProt O95071) | -0.003 | -0.009 | -0.055 | -0.01 | -0.004 | -0.018 | 0.001 | 0.012 | -0.047 | 0.046 |
| UBE2H (UniProt P62256) | 0.002 | -0.022 | 0.011 | 0.174 | 0.016 | -0.172 | 0.024 | 0.003 | 0.009 | -0.188 |
| TMOD1 (UniProt P28289) | 0 | -0.032 | -0.011 | 0.039 | -0.008 | -0.059 | 0.026 | 0.019 | -0.004 | -0.029 |
| TNFAIP3 (UniProt P21580) | -0.032 | 0.052 | -0.013 | 0.032 | 0.038 | -0.075 | 0.744 | 0.084 | -0.02 | -0.023 |
| TUT4 (UniProt Q5TAX3) | -0.003 | -0.041 | 0 | -0.064 | 0.006 | -0.001 | 0.047 | -0.023 | -0.039 | 0.15 |
| TPX2 (UniProt Q9ULW0) | 0.008 | 0.032 | 0.023 | 0.01 | 0.002 | 0.04 | -0.003 | 0.049 | -0.023 | -0.011 |
| UBL4A (UniProt P11441) | -0.003 | -0.057 | 0.112 | 0.253 (active) | 0.007 | -0.157 | 0.076 | -0.029 | -0.044 | -0.06 |
| TRMT10A (UniProt Q8TBZ6) | 0.042 | 0.083 | 0.031 | -0.041 | 0.001 | 0.02 | -0.047 | 0.001 | 0.012 | 0.059 |
| TMEM263 (UniProt Q8WUH6) | 0.149 | 0.015 | 0.06 | -0.072 | 0.02 | 0.178 | -0.066 | 0.112 | -0.028 | 0.208 |
| TTI1 (UniProt O43156) | -0.011 | -0.044 | -0.11 | -0.075 | -0.005 | -0.113 | 0.028 | 0.045 | -0.016 | 0.056 |
